Z-score and composite z-score data for nine molecules are collected here from PubChem BioAssay.

The structures appear in SMILES notation. The source made the active and inactive calls.

A short description of assay [1]: compound effects on lung adenocarcinoma cell viability – A549, calcein-AM fluorescence, 48 h, basal, profiling panel (AID 1162). Note: test concentration not given here. The conditions noted are these: higher = more signal.
The nature of assay [2]: compound effects on differentiated 3T3-L1 adipocyte viability – cell-based, 3T3-L1 adipocytes, calcein-AM fluorescence, 48 h, basal, profiling panel (AID 1163). Note: test concentration not given here. The conditions noted are these: 3T3-L1 adipocytes viability, higher = more signal.
Assay [3] in a line: compound effects on hepatocellular carcinoma cell viability – HepG2, calcein-AM fluorescence, 48 h, basal, profiling panel (AID 1164). Note: test concentration not given here. The conditions noted are these: higher = more signal.
The nature of assay [4]: compound effects on multiple myeloma cell viability – MM1S, calcein-AM fluorescence, 48 h, basal, profiling panel (AID 1165). Note: test concentration not given here. The conditions noted are these: higher = more signal.
A short description of assay [5]: calcein-AM signal in unstimulated myeloma cells – cell-based, calcein-AM fluorescence, 48 h, PK04 Diversity Set, profiling panel (AID 1166).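 Note: cells grown under basal conditions without added stimulus; test concentration not given here.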 The conditions noted are these: RPMI8226 myeloma viability, higher = more signal.
Assay [6] in a line: JC-1 mitochondrial signal, unstimulated HepG2 cells – cell-based, JC-1 fluorescence, 24 h, 100 nL compound, profiling panel (AID 1167). Note: test concentration not given here. The conditions noted are these: HepG2 mitochondrial potential, higher = more signal.
The nature of assay [7]: JC-1 mitochondrial signal, unstimulated adipocytes – cell-based, JC-1 fluorescence, 3T3-L1 adipocytes, 24 h, 100 nL compound, profiling panel (AID 1168). Note: test concentration not given here. The conditions noted are these: JC-1 mitochondrial fluorescence, higher = more signal, called active from +8 up or from −8 down.
The nature of assay [8]: JC-1 mitochondrial signal, unstimulated myeloma cells – cell-based, JC-1 fluorescence, RPMI8226, 24 h, 100 nL compound, profiling panel (AID 1169). Note: test concentration not given here. The conditions noted are these: JC-1 mitochondrial potential fluorescence, higher = more signal.
Assay [9] is described as follows: JC-1 mitochondrial signal, unstimulated MM1S myeloma – cell-based, JC-1 fluorescence, 24 h, 100 nL compound, profiling panel (AID 1170). Note: test concentration not given here. The conditions noted are these: MM1S mitochondrial potential, higher = more signal.
The nature of assay [10]: resazurin metabolic signal in A549 cells – cell-based, resazurin fluorescence, 24 h, PK04 Diversity Set, profiling panel (AID 1171). Note: test concentration not given here. The conditions noted are these: A549 viability, higher = more signal, called active from +8 up or from −8 down.
The nature of assay [11]: resazurin metabolic signal in HepG2 cells – cell-based, resazurin fluorescence, 24 h, PK04 Diversity Set, profiling panel (AID 1172). Note: test concentration not given here. The conditions noted are these: HepG2 viability, higher = more signal. Background: Alamar Blue is a resazurin reagent that responds to reducing activity.
A short description of assay [12]: budding yeast growth changes without added modifier – OD600, strain BY4716, 24 h, basal condition, primary screen (AID 1173). The conditions noted are these: S. cerevisiae BY4716 growth, OD600, 24 h; higher = more signal, called active from +8 up or from −8 down.
A short description of assay [13]: viability profiling in MM1S myeloma cells – cell-based, resazurin fluorescence, basal, 24 h, PK04 Diversity Set, profiling panel (AID 1174). Note: test concentration not given here. The conditions noted are these: higher = more signal, called active from +8 up or from −8 down.
Assay [14] deals with Dihydroorotate dehydrogenase (quinone), mitochondrial (Plasmodium falciparum (isolate 3D7)) (UniProt Q08210). The experiment in a line: inhibition of P. falciparum DHODH – biochemical, C-terminal His tag, absorbance 600 nm, primary screen (AID 1175).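 Note: recombinant parasite enzyme with a five histidine tag at its C terminus; test concentration not given here.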 The conditions noted are these: PfDHODH enzyme, DCIP absorbance 600 nm; higher = more signal, called active from +8 up or from −8 down.
Sequence of Dihydroorotate dehydrogenase (quinone), mitochondrial (Plasmodium falciparum (isolate 3D7)) (Q08210 whole entry, looked up): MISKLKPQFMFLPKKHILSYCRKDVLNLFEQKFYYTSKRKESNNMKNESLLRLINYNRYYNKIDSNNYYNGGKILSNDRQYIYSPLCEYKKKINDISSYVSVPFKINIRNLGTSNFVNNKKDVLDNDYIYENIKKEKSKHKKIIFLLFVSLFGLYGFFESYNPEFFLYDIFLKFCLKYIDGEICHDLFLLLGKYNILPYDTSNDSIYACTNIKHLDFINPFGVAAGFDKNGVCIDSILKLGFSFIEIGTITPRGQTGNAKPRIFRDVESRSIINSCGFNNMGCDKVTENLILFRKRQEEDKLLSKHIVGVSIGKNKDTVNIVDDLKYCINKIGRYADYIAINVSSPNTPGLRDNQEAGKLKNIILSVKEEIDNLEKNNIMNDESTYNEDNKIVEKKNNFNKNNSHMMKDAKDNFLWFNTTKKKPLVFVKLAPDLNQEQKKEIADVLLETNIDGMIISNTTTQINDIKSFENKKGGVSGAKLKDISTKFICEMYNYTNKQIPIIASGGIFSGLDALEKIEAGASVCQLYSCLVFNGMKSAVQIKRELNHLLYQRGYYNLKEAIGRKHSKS

The nature of assay [15]: growth modulation of vineyard yeast isolate – strain RM11-1a, OD600, basal, 24 h, primary screen (AID 1177).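 Note: cultures grown under basal conditions with no added stressor; test concentration not given here.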 The conditions noted are these: S. cerevisiae RM11-1a growth, OD600, 24 h; higher = more signal, called active from +8 up or from −8 down.
A short description of assay [16]: growth of efflux-deficient E. coli DRC39 – strain DRC39, OD650, 24 h, E. coli filamentation inducers, primary screen (AID 1178).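 Note: growth measured as culture turbidity by optical density at 650 nm; test concentration not given here.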 The conditions noted are these: E. coli DRC39 acrAB, higher = more signal, called active from +8 up or from −8 down.
Assay [17] can be described thus: growth of efflux-deficient E. coli DRC39 – strain DRC39, OD650, 48 h, E. coli filamentation inducers, primary screen (AID 1179).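 Note: screen aims at cell division blockers that make cells filament.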 The conditions noted are these: E. coli DRC39 delta-acrAB growth, higher = more signal, called active from +8 up or from −8 down.
A short description of assay [18]: viability profiling in RPMI8226 myeloma cells – cell-based, resazurin fluorescence, basal, 24 h, PK04 Diversity Set, profiling panel (AID 1180).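 Note: RPMI8826 multiple myeloma cell line at 5000 cells per well; test concentration not given here.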 The conditions noted are these: higher = more signal.
Assay [19] deals with E3 ubiquitin-protein ligase XIAP (Homo sapiens) (UniProt P98170). The experiment in a line: small molecules binding XIAP protein – biophysical, small-molecule microarray, fluorescence 635 nm, primary screen (AID 1181).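 Note: score merges 667 nm emission and signal to noise over triplicate slides.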 The conditions noted are these: higher = more signal.
Sequence of E3 ubiquitin-protein ligase XIAP (Homo sapiens) (P98170 whole entry, looked up): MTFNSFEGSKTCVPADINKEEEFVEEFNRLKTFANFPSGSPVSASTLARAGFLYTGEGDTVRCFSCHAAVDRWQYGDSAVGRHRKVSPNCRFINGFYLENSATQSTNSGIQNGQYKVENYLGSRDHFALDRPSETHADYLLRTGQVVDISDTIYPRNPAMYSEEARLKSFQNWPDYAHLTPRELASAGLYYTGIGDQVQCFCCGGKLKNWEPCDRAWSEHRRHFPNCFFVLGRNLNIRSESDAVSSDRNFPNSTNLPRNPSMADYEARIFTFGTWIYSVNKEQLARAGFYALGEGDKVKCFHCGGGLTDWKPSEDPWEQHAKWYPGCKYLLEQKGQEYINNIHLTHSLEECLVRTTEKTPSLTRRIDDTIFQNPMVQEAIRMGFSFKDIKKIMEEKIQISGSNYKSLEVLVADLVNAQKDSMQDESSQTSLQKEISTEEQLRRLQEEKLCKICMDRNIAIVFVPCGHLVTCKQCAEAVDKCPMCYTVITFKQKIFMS

Regarding `COc1ccc(-c2ccccc2[C@@H]2N[C@H](C(=O)O)CC[C@H]2C)cc1`, the z-score in assay [1] was 0.212; in assay [2], 1.63; in assay [3], -0.428; in assay [4] it was 1.09; in assay [5], -0.372; in assay [6] it was 0.924. The z-score was 0.366 (inactive) in [7]; 0.1 in assay [8]; 0.614 in [9]; 0.597 (inactive) in assay [10]; 0.0637 in [11]; -0.611 (inactive) in assay [12]. In addition, the z-score in assay [13] is 1.37 (inactive); in assay [15], 0.649 (inactive); in assay [16] it was -0.892 (inactive); in assay [17], 0.0279 (inactive); in assay [18] it was 1.61. The results for the composite z-score in assay [14] and in assay [19] were 0.577 (inactive) and -0.113, respectively.

For the molecule `C=CCNC(=O)[C@H]1[C@@H]2C(=O)O[C@@H](c3ccccc3)[C@@H](c3ccccc3)N2[C@@H](c2ccc(O)cc2)[C@]12C(=O)Nc1ccc(C#CCNC(N)=O)cc12`, the z-score is 0.294 in assay [1]; 0.57 in [2]; -0.348 in assay [3]; -0.778 in [4]; -0.144 in assay [5]; -0.0995 in assay [6]. For the same molecule, the z-score in assay [7] was -0.0287 (inactive); in [8] it was 0.424; in assay [9] it was 0.716; in [10], 0.999 (inactive); in assay [11], 0.435; in [12], -0.558 (inactive). Further, the z-score in assay [13] is 0.476 (inactive); in [15] it was -0.381 (inactive); in assay [16], 0.574 (inactive); in assay [17] it was 0.771 (inactive); in assay [18], 0.917. In addition, the composite z-score in [14] is -0.438 (inactive); in assay [19] it was 0.0223.

For the molecule `C=CCC(OC(C)=O)[C@@H]1[C@@H](N(Cc2cc3ccccc3o2)C(=O)Cc2ccc(F)cc2)c2cc(OCCCO)ccc2N1C(=O)c1ccc(-c2ccccc2)cc1` (stereo partly specified), the z-score in assay [1] is 1.79; in assay [2], 0.0893; in assay [3], 1.01; in assay [4] it was 0.661; in assay [5] it was 0.708; in assay [6], 2.84. The z-score is 0.756 (inactive) in assay [7]; 0.602 in assay [8]; 0.0416 in assay [9]; 1.18 (inactive) in [10]; 1.13 in [11]; -0.588 (inactive) in [12]. Also, the z-score in [13] was -0.518 (inactive); in assay [15], -0.157 (inactive); in assay [16], 1.17 (inactive); in assay [17] it was 0.845 (inactive); in assay [18], 0.673. Besides, the composite z-score in assay [14] was -0.177 (inactive); in assay [19], -0.332.

With `C[C@H]1COC(=O)[C@H](Cc2ccccc2)NC(=O)[C@@H](C)COC(=O)[C@H](Cc2ccccc2)NC1=O`, the z-score in [1] was -0.429; in assay [2], 1.27; in assay [3], 0.0613; in assay [4] it was 0.244; in assay [5], 1.03; in [6], 0.827. Further, the z-score in assay [7] was 0.382 (inactive); in [8], -0.405; in [9] it was 0.0881; in [10], 0.512 (inactive); in [11] it was 0.24; in assay [12], -1.23 (inactive). Besides, the z-score in [13] was 1.04 (inactive); in [15] it was -1.43 (inactive); in assay [16], 0.253 (inactive); in [17], -0.156 (inactive); in [18], 1.28. Besides, the composite z-score in assay [14] was 0.063 (inactive); in assay [19], -0.127.

As to `C=CCOC(=O)[C@@H]1[C@H]2C(=O)O[C@H](c3ccccc3)[C@H](c3ccccc3)N2[C@H](c2ccc(OCCOC(=O)[C@H]3C[C@H]4C(=O)N5CCC[C@H]5C(=O)N4[C@H]3c3ccc(O)cc3)cc2)[C@@]12C(=O)Nc1ccccc12`, the z-score is 0.17 in assay [1]; 1.25 in [2]; -1.06 in [3]; -0.222 in assay [4]; -0.931 in assay [5]; -1.16 in [6]. For the same molecule, the z-score in assay [7] was 0.597 (inactive); in assay [8], -0.674; in assay [9] it was -0.393; in assay [10], -0.0653 (inactive); in assay [11] it was -0.379; in assay [12], -0.117 (inactive). For the same molecule, the z-score in assay [13] was 0.201 (inactive); in assay [15], 0.256 (inactive); in [16], 0.197 (inactive); in assay [17] it was -0.148 (inactive); in assay [18] it was 1.03. Further, the composite z-score in assay [14] was 0.0956 (inactive); in [19], -0.217.

In the case of `CO[C@H]1COC(=O)CC=C[C@H](C)COC(=O)[C@@H](OCc2ccccc2)C=C[C@@H]1C`, the z-score in assay [1] was -0.696; in assay [2] it was -0.886; in assay [3], 0.806; in assay [4], 0.178; in assay [5], -1.73; in [6], 0.96. In addition, the z-score in [7] is 0.877 (inactive); in assay [8], 0.103; in assay [9], 0.398; in assay [10], 0.0283 (inactive); in [11] it was -0.103; in assay [12], -0.348 (inactive). Moreover, the z-score in assay [13] is 1.46 (inactive); in assay [15] it was -1.22 (inactive); in [16], 0.566 (inactive); in assay [17] it was 0.171 (inactive); in assay [18], 0.627. Moreover, the results for the composite z-score in [14] and in assay [19] were -2.5 (inactive) and -0.22, respectively.

Regarding `CO[C@H]1O[C@H](CO)[C@@H](OC(=O)CCc2ccccc2)[C@@H]2OC(=O)[C@H](Cc3cccc(Br)c3)C/C=C/C[C@@H](Cc3cccc(Br)c3)C(=O)O[C@@H]12`, the z-score was 1.28 in assay [1]; 1.22 in assay [2]; 2.26 in [3]; 1.15 in assay [4]; 1.6 in assay [5]; 1.01 in [6]. The z-score is 1.6 (inactive) in [7]; -0.359 in [8]; 1.18 in [9]; 0.844 (inactive) in assay [10]; 1.13 in assay [11]; -3.87 (inactive) in [12]. The z-score was 1.5 (inactive) in [13]; -4.01 (inactive) in assay [15]; 1.41 (inactive) in [16]; 1.14 (inactive) in assay [17]; 1.45 in assay [18]. The composite z-score in assay [14] is -0.578 (inactive); in assay [19], 0.0356.

Consider `C=C(COC)/C(=C/C[C@H](OC(C)=O)c1ccc(OCCO)cc1)c1cnc2ccccc2c1`, for which the z-score in assay [1] is 0.373; in assay [2], 1.18; in assay [3] it was -0.141; in assay [4], -1.53; in [5], 1.07; in [6] it was 2.07. Further, the z-score in assay [7] was 1.2 (inactive); in assay [8], 0.23; in [9] it was 0.278; in assay [10] it was 0.715 (inactive); in assay [11] it was 0.807; in [12] it was -0.229 (inactive). Also, the z-score was 1.03 (inactive) in assay [13]; 1.65 (inactive) in [15]; 1.2 (inactive) in [16]; 0.805 (inactive) in assay [17]; 1.03 in assay [18]. Further, the composite z-score was -2.82 (inactive) in assay [14] and -0.102 in assay [19].

`C=C(/C(=C/C[C@@H](OC(=O)c1ccncc1)c1ccc(CO)o1)c1cnc2ccccc2c1)C(C)C`: the z-score was 0.755 in assay [1]; 1.61 in assay [2]; -0.993 in assay [3]; -1.24 in assay [4]; 0.13 in assay [5]; -0.75 in assay [6]. Besides, the z-score in assay [7] is 0.03 (inactive); in [8] it was 0.0616; in [9], 0.627; in [10] it was 0.382 (inactive); in assay [11], 0.0389; in assay [12], -2.58 (inactive). Besides, the z-score is 0.558 (inactive) in assay [13]; -0.475 (inactive) in [15]; 1.4 (inactive) in assay [16]; 0.811 (inactive) in [17]; 1.17 in assay [18]. Further, the composite z-score in assay [14] is -6.53 (inactive); in [19] it was 0.374.
